The campaign covered roughly 5,500 compounds. About 2,000 (36%) were called active. Inconclusive results (about 18%) are left out. Cut-off read from the data, not from the text of the source: active = normalized growth mostly below about 0.91 (no sharp cut-off); inconclusive = no clear call, values can overlap the other calls; inactive = mostly above about 0.92. The list shows a part of the results.
Experiment: chemical genetic growth profiling, strain panel (AID 1159580);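 note: tested at 20 µM; growth read once vehicle control cultures reached saturation at 30 °C; 1 = growth at the plate median or of vehicle wells; lower values mean less growth of the strain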
Details: growth OD

Measured: normalized growth

O=C(/C=C/c1ccccc1)c1c(O)cc(O)cc1O
inactive: S. cerevisiae deletion strains, locus YAL013W, strain DEP1, hits give low values 1.01 | S. cerevisiae deletion strains, locus YBR021W, strain FUR4, hits give low values 0.995 | S. cerevisiae deletion strains, locus YBR229C, strain ROT2, hits give low values 1.01 | S. cerevisiae deletion strains, locus YCL029C, strain bik1, hits give low values 1 | S. cerevisiae deletion strains, locus YDL035C, strain GPR1, hits give low values 1.02 | S. cerevisiae deletion strains, locus YDL074C, strain BRE1, hits give low values 1.02 | S. cerevisiae deletion strains, locus YDL101C, strain DUN1, hits give low values 1.01 | S. cerevisiae deletion strains, locus YDL134C, strain PPH21, hits give low values 1.02 | S. cerevisiae deletion strains, locus YDL185W, strain tfp1, hits give low values 1.01 | S. cerevisiae deletion strains, locus YDL192W, strain arf1, hits give low values 1 | S. cerevisiae deletion strains, locus YDR101C, strain arx1, hits give low values 0.999 | S. cerevisiae deletion strains, locus YDR150W, strain NUM1, hits give low values 1.02 | S. cerevisiae deletion strains, locus YDR162C, strain NBP2, hits give low values 1.04 | S. cerevisiae deletion strains, locus YDR318W, strain mcm21, hits give low values 0.995 | S. cerevisiae deletion strains, locus YDR388W, hits give low values 0.997 | S. cerevisiae deletion strains, locus YDR502C, strain sam2, hits give low values 1 | S. cerevisiae deletion strains, locus YEL061C, strain CIN8, hits give low values 1.01 | S. cerevisiae deletion strains, locus YER110C, hits give low values 1.01 | S. cerevisiae deletion strains, locus YER155C, strain BEM2, hits give low values 1.01 | S. cerevisiae deletion strains, locus YER167W, strain BCK2, hits give low values 1.01 | S. cerevisiae deletion strains, locus YGL078C, strain dbp3, hits give low values 1 | S. cerevisiae deletion strains, locus YGL086W, strain mad1, hits give low values 1 | S. cerevisiae deletion strains, locus YGL248W, strain PDE1, hits give low values 1.01 | S. cerevisiae deletion strains, locus YGR078C, strain PAC10, hits give low values 1.03 | S. cerevisiae deletion strains, locus YGR135W, strain pre9, hits give low values 1 | S. cerevisiae deletion strains, locus YGR229C, strain SMI1, hits give low values 1.02 | S. cerevisiae deletion strains, locus YGR252W, strain gcn5, hits give low values 0.972 | S. cerevisiae deletion strains, locus YHR030C, strain SLT2, hits give low values 1.01 | S. cerevisiae deletion strains, locus YHR079C, strain IRE1 (second series), hits give low values 0.994 | S. cerevisiae deletion strains, locus YHR094C, strain hxt1, hits give low values 1 | S. cerevisiae deletion strains, locus YHR129C, strain ARP1, hits give low values 1.01 | S. cerevisiae deletion strains, locus YHR200W, strain rpn10, hits give low values 1 | S. cerevisiae deletion strains, locus YIL066C, strain RNR3, hits give low values 1.02 | S. cerevisiae deletion strains, locus YIL073C, strain SPO22, hits give low values 1.04 | S. cerevisiae deletion strains, locus YIL125W, strain kgd1, hits give low values 1 | S. cerevisiae deletion strains, locus YIR030C, strain dcg1, hits give low values 0.999 | S. cerevisiae deletion strains, locus YJL095W, strain BCK1, hits give low values 1.01 | S. cerevisiae deletion strains, locus YJL134W, strain LCB3, hits give low values 1.01 | S. cerevisiae deletion strains, locus YJL168C, strain set2, hits give low values 0.993 | S. cerevisiae deletion strains, locus YJL187C, strain SWE1 (second series), hits give low values 1.01 | S. cerevisiae deletion strains, locus YJR043C, strain POL32, hits give low values 0.998 | S. cerevisiae deletion strains, locus YJR075W, strain HOC1, hits give low values 1.01 | S. cerevisiae deletion strains, locus YKL009W, strain mrt4, hits give low values 1.01 | S. cerevisiae deletion strains, locus YKL068W, hits give low values 1 | S. cerevisiae deletion strains, locus YKL085W, strain MDH1 (second series), hits give low values 1 | S. cerevisiae deletion strains, locus YKL085W, strain MDH1, hits give low values 1 | S. cerevisiae deletion strains, locus YKL190W, strain CNB1, hits give low values 1.01 | S. cerevisiae deletion strains, locus YKR001C, strain vps1, hits give low values 1.01 | S. cerevisiae deletion strains, locus YLR039C, strain RIC1, hits give low values 1.04 | S. cerevisiae deletion strains, locus YLR058C, strain SHM2, hits give low values 1.01 | S. cerevisiae deletion strains, locus YLR102C, strain apc9, hits give low values 0.998 | S. cerevisiae deletion strains, locus YLR262C, strain YPT6, hits give low values 1.06 | S. cerevisiae deletion strains, locus YLR268W, strain sec22, hits give low values 0.989 | S. cerevisiae deletion strains, locus YLR330W, strain CHS5, hits give low values 1.01 | S. cerevisiae deletion strains, locus YLR342W, strain FKS1 (second series), hits give low values 1 | S. cerevisiae deletion strains, locus YLR371W, strain rom2, hits give low values 0.997 | S. cerevisiae deletion strains, locus YLR418C, strain cdc73, hits give low values 0.992 | S. cerevisiae deletion strains, locus YML016C, strain PPZ1, hits give low values 1.01 | S. cerevisiae deletion strains, locus YML032C, strain rad52, hits give low values 1 | S. cerevisiae deletion strains, locus YML124C, strain tub3, hits give low values 1.01 | S. cerevisiae deletion strains, locus YMR078C, strain ctf18, hits give low values 1 | S. cerevisiae deletion strains, locus YMR223W, strain ubp8, hits give low values 0.995 | S. cerevisiae deletion strains, locus YMR263W, strain SAP30, hits give low values 1.02 | S. cerevisiae deletion strains, locus YMR307W, strain GAS1, hits give low values 0.915 | S. cerevisiae deletion strains, locus YNL067W, strain RPL9B, hits give low values 1.01 | S. cerevisiae deletion strains, locus YNL128W, strain TEP1, hits give low values 1.02 | S. cerevisiae deletion strains, locus YNL153C, strain GIM3, hits give low values 1.03 | S. cerevisiae deletion strains, locus YNL233W, strain BNI4, hits give low values 1.02 | S. cerevisiae deletion strains, locus YNL250W, strain rad50, hits give low values 1.01 | S. cerevisiae deletion strains, locus YNL271C, strain bni1, hits give low values 1 | S. cerevisiae deletion strains, locus YNL298W, strain CLA4, hits give low values 1.01 | S. cerevisiae deletion strains, locus YNL307C, strain MCK1, hits give low values 1.01 | S. cerevisiae deletion strains, locus YNL322C, strain KRE1, hits give low values 1.01 | S. cerevisiae deletion strains, locus YNR052C, strain pop2, hits give low values 0.998 | S. cerevisiae deletion strains, locus YOL006C, strain TOP1, hits give low values 1.05 | S. cerevisiae deletion strains, locus YOL012C, strain htz1 0.787 | S. cerevisiae deletion strains, locus YOL147C, strain pex11, hits give low values 1.01 | S. cerevisiae deletion strains, locus YOR061W, strain CKA2, hits give low values 1.01 | S. cerevisiae deletion strains, locus YOR069W, strain VPS5, hits give low values 1.01 | S. cerevisiae deletion strains, locus YOR136W, strain idh2, hits give low values 0.995 | S. cerevisiae deletion strains, locus YOR144C, strain elg1, hits give low values 1 | S. cerevisiae deletion strains, locus YOR184W, strain ser1, hits give low values 1.01 | S. cerevisiae deletion strains, locus YOR316C, strain cot1, hits give low values 0.996 | S. cerevisiae deletion strains, locus YPL055C, strain LGE1, hits give low values 1.05 | S. cerevisiae deletion strains, locus YPL241C, strain CIN2, hits give low values 1.01 | S. cerevisiae deletion strains, locus YPR119W, strain clb2, hits give low values 0.997 | S. cerevisiae deletion strains, locus YPR141C, strain kar3, hits give low values 1.01 | S. cerevisiae deletion strains, locus YPR163C, strain tif3, hits give low values 1 | S. cerevisiae deletion strains, locus YPR167C, strain met16, hits give low values 0.998 | S. cerevisiae deletion strains, strain wtn01, hits give low values 1.01 | S. cerevisiae strains, strain wild type, hits give low values 1.01

Reference: PubChem BioAssay AID1159580 (chemical genetic matrix, 2015)
